The text below walks through data of PubChem BioAssay AID588579 (National Center for Advancing Translational Sciences (NCATS), 2011).

SMILES strings stand for the structures. “And” between values parts separate entries of the source, which are not always exact repeats. Equal entries are not always repeated. Among all 400,000 compounds or so, about 2,200 (0.55%) were called active. A call without a number means that no potency is given here. About 1% were inconclusive and are not listed. Calls come from the whole dose curve; as a rule, active = well fitted inhibition curve with a large enough effect; inconclusive = small, poorly fitted or top-dose-only effect, or another doubt; inactive = no such curve, though single readings can be large or run the other way. Many of the other results were omitted from the sample, so actives are more common in it than they were.
Potency is the fitted concentration of half-maximal effect.

DNA polymerase kappa (Homo sapiens), sequence (Q9UBT6 whole entry, looked up): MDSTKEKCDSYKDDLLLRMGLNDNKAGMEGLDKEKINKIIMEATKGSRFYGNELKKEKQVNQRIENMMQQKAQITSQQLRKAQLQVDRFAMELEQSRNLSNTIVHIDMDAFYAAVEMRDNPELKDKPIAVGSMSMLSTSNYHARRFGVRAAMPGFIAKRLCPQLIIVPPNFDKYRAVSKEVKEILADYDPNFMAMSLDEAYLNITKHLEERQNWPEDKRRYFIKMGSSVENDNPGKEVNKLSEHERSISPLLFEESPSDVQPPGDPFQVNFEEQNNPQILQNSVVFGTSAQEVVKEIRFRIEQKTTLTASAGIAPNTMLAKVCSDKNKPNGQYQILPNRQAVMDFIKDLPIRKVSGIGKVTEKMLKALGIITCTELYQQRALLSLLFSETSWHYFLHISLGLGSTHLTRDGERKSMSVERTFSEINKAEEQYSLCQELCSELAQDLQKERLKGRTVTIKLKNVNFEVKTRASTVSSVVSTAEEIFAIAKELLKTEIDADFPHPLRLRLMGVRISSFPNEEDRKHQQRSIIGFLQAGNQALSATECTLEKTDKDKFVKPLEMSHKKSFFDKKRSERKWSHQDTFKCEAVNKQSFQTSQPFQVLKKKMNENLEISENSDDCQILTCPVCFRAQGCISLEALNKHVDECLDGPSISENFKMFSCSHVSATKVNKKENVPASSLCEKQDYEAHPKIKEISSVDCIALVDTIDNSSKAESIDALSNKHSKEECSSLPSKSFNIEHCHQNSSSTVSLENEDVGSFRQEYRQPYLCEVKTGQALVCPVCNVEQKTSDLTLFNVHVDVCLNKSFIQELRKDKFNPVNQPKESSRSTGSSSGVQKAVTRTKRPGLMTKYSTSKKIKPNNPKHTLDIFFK

The target of the assay is DNA polymerase kappa (Homo sapiens) (UniProt Q9UBT6). The experiment in a line: qHTS for Inhibitors of Polymerase Kappa. To be noted: purified Pol kappa, fluorescent DNA synthesis assay, 10 min; series mostly up to 107 µM. The gist of the method:
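Activity was followed as the change in fluorescence between reads at 0 and 10 min after starting the reaction with 50 nM substrate. Beforehand, 10 nM polymerase had been preincubated with compound for 15 min at room temperature.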
(Quantitative high-throughput screening tests each substance at several concentrations.)
Regarding `C=CCOC(=O)C(=C)C`, the Potency result was “inactive”. Consider `CN(Cc1ccco1)c1ncncc1-c1ccoc1`, for which the Potency entry was “inactive”. For the compound `Cc1ccc(-c2nnc(Nc3ccc(C(=O)N(C)C)cc3)c3ccccc23)cc1S(N)(=O)=O`, the Potency result is “inactive”. Same read-out and setting: next, `Cc1cc(C(=O)OCC(=O)NCc2ccco2)c(C)n1-c1ccccc1`: 79.4 µM (active); `COc1ccccc1Nc1cc(C(=O)NCCCN(C)C2CCCCC2)c2ccccc2n1`: “inactive”.

On to `Nc1nc2nc(Cl)[nH]c2c(=O)[nH]1`, for which the Potency result was “inactive”. `Cc1cc(C)c2nc(-c3cccnc3)cc(C(=O)Nc3ccc(S(=O)(=O)Nc4onc(C)c4C)cc3)c2c1`: the Potency result is “inactive”.

For the compound `C[C@]12CC[C@@H]3C(=CCc4cc(O)ccc43)[C@@H]1CCC2=O`, the activity, negative = inhibition is -6.88% [at 12 µM] (inactive). For the compound `CC1C(O)CC2C(C(=O)O)=CO[C@@H](O[C@H]3OC(CO)C(O)C(O)C3O)C21` (stereo partly drawn), the Potency entry was “inactive”. On to `C/C=C/C=N/NC(=O)c1ccncc1`, for which the activity, negative = inhibition was -3.32% [at 19.4 µM] (inactive). For `CS(=O)c1ccc(/C=C2\C=Cc3ccccc32)cc1` (stereo not drawn), the Potency entry is “inactive”. With `CCCC[C@H]1C(=O)N(c2ccccc2)N(c2ccc(O)cc2)C1=O`, the activity, negative = inhibition is -4.08% [at 19.4 µM] (inactive). Regarding `CN(C)c1ccc(/C=c2\[nH]c(=O)/c(=C/c3ccc(N(C)C)cc3)[nH]c2=O)cc1`, the Potency entry is “inactive”. In the case of `CN(C(=O)COC(=O)c1cc(-c2ccco2)nc2ccccc12)C1CCS(=O)(=O)C1` (stereo not drawn), the Potency was 20 µM (active). As to `Cc1c(S(=O)(=O)O)oc2c1C(=O)C(=O)c1c-2ccc2c1CCCC2(C)C`, the Potency was 35.5 µM (active). For the compound `Cc1cccc(CNc2ccnc(-c3cccnc3)n2)c1`, the Potency entry is “inactive”. As for `CCN(CC)Cc1nc2sc(C)c(C)c2c(=O)[nH]1`, the Potency result is “inactive”. As for `COc1ccccc1CNc1ncncc1-c1cccnc1`, the Potency result is “inactive”. As for `COc1ccccc1CCn1c(=O)c(-c2cn(C)c3ccccc23)nc2cncnc21`, the Potency entry is “inactive”. Consider `O=C(c1cnccn1)N1CCC2(CCCN(Cc3ccccc3)C2)CC1`, for which the Potency entry was “inactive”. As for `CCOc1ccc(NC(=O)c2ncoc2-c2ccco2)cc1`, the Potency result is “inactive”. For the compound `Cc1ccc(Cc2cnc(N)s2)o1`, the Potency was 15.8 µM (active). Still for that read-out and setting: next, `COc1ccccc1OCCOc1ccc(/C=C2\C(=N)N3N=C(C)SC3=NC2=O)cc1`: “inactive”.

In the case of `OCCN1CCN(CC/C=C2\c3ccccc3Sc3ccc(C(F)(F)F)cc32)CC1`, the activity, negative = inhibition was -8.78% [at 12 µM] (inactive). Turning to `CCOC(=O)C1CCCN(C(=O)c2ccc(CS(=O)(=O)c3ccc(Br)cc3)o2)C1` (stereo not drawn), the Potency entry was “inactive”. For the compound `CCCN1C(=O)C(NS(=O)(=O)c2ccc(N)cc2)(C(F)(F)F)C(C(=O)OC)=C1C` (stereo not drawn), the Potency entry is “inactive”. As to `COc1cc(C(=O)N2CCOCC2)cc(OC)c1OC`, the activity, negative = inhibition is -0.831% [at 19.4 µM] (inactive) and 0.0712% [at 19.4 µM] (inactive). In the case of `Brc1cccc[n+]1Cc1cccc(C[n+]2ccccc2Br)c1`, the Potency result was “inactive”. With `COc1c2c(cc3occ(-c4ccc5c(c4)OCO5)c(=O)c13)OC(C)(C)C=C2`, the Potency entry was “inactive”. As for `CN1CCN(/[N+]([O-])=N/Oc2ccc([N+](=O)[O-])cc2[N+](=O)[O-])CC1`, the Potency result was “inactive”. `CCOC(=O)C1CCN(C(c2ccc(F)cc2)c2sc3nc(-c4ccco4)nn3c2O)CC1` (stereo not drawn): the Potency result is “inactive”. As to `COC1[C@H](OC(N)=O)C(O)[C@H](Oc2ccc3c(O)c(NC(=O)c4ccc(O)c(CC=C(C)C)c4)c(=O)oc3c2C)OC1(C)C` (stereo partly drawn), the Potency result is “inactive”.

Turning to `CC1(C)O[C@@H]2C[C@@H]3[C@H]4C[C@@H](F)C5=CC(=O)C=C[C@]5(C)[C@@]4(F)[C@@H](O)C[C@]3(C)[C@]2(C(=O)CO)O1`, the Potency entry was “inactive”. On to `CCOC(=O)Cn1c(=O)sc2cccc(Cl)c21`, for which the activity, negative = inhibition was -6.5% [at 12 µM] (inactive). Turning to `Cc1cc(/C=N/Nc2ccc([N+](=O)[O-])cn2)c(C)n1-c1cccc(C(=O)O)c1`, the Potency is 70.8 µM (active).

In the case of `COc1cc(/C=C2\C(=N)N3N=C(CC(=O)N4CCOCC4)SC3=NC2=O)cc(OC)c1OC`, the Potency is 31.6 µM (active).

For `COCCNC(=O)Nc1ccc2nc(-c3ccco3)c(-c3ccco3)nc2c1`, the Potency is 3.16 µM (active). Turning to `SCc1nc2ccc(Cl)cc2[nH]1`, the Potency entry is “inactive”. In the case of `CCC(C)N(c1ccc(/C=C/c2ccnc3ccccc23)cc1)C(C)CC` (stereo not drawn), the Potency result was “inactive”.

Turning to `Cc1ccc(C(=O)N/C(=C\c2ccco2)C(=O)NC2CCS(=O)(=O)C2)cc1` (stereo not drawn), the Potency result is “inactive”. The same measure, in the same setting: as for `O=c1cc(-c2ccc(O)c(O)c2)oc2cccc(O)c12`, the figure is 6.31 µM (active); as for `COc1cc2nc(N3CCCN(C)CC3)nc(NC3CC3)c2cc1OC`, “inactive”. As for `O=c1c(-c2cccs2)nc2cnc(Oc3ccccc3)nc2n1-c1ccccc1`, the Potency entry is “inactive”.

Take `NC(=O)[C@H]1CC2(CC(c3cccc(NC(=O)[C@H]4CCC(=O)N4)c3)=NO2)CN1C(=O)c1ccccc1C(=O)c1ccccc1` (stereo partly drawn): the Potency result was “inactive”.

Turning to `CCOC(=O)c1cc2cc(-c3c(C(=O)OCC)oc4cc(O)cc(O)c4c3=O)ccc2o1`, the Potency result is “inactive”.

`CC(=O)Nc1ccc(S(=O)(=O)NC2(C(F)(F)F)C(=O)NC(C)=C2C#N)cc1` (stereo not drawn): the Potency is 79.4 µM (active). For the compound `Cn1cc(-c2nc3cnc(N4CCNCC4)nc3n(CCc3ccccc3)c2=O)c2ccccc21`, the Potency entry was “inactive”. Consider `CCN1CCN(C(=O)C2CCN(S(=O)(=O)c3cc(Cl)ccc3Cl)CC2)CC1`, for which the Potency entry was “inactive”. On the same count and under the same terms, as for `CN1CCCC1CCO[C@@](C)(c1ccccc1)c1ccc(Cl)cc1` (stereo partly drawn), the entry is “inactive”; as for `O=C(CSc1nc2ccccc2c(=O)[nH]1)Nc1nc(-c2ccc(Br)cc2)cs1`, 20 µM (active); as for `COc1cc(/C=C/C(=O)OCC(=O)Nc2cccc(Oc3ccccc3)c2)ccc1O`, “inactive”. As to `COC(=O)c1ccc2c(c1)N(CC(=O)Nc1ccc(C)c(C)c1)C(=O)c1ccccc1S2`, the Potency result is “inactive”.

For the compound `COC(=O)c1ccccc1NS(=O)(=O)c1ccc2c(c1)CCCN2C(C)=O`, the Potency entry was “inactive”. For `CN(Cc1ccccc1)c1ccc(/C=C/c2ccnc3ccccc23)cc1`, the Potency entry was “inactive”. On to `COc1ccc(CC(N)C(=O)NC2C(O)[C@H](n3cnc4c(N(C)C)ncnc43)O[C@@H]2CO)cc1` (stereo partly drawn), for which the activity, negative = inhibition is 3.17% [at 19.4 µM] (inactive).

On to `COc1ccc(Cl)cc1NC(=O)CCS(=O)(=O)c1ccc(Br)cc1`, for which the Potency was 79.4 µM (active).

As to `O=c1nc2s/c(=C\c3ccco3)c(=O)n2nc1Cc1ccccc1`, the Potency is 31.6 µM (active). Regarding `C[C@@H]1O[C@@H](OC[C@H]2O[C@@H](Oc3cc(O)c4c(c3)O[C@H](c3ccc(O)c(O)c3)CC4=O)[C@H](O)[C@@H](O)[C@@H]2O)[C@H](O)[C@H](O)[C@H]1O`, the Potency result is “inactive”. As for `Cc1ccc(/C=C(\C#N)C(=O)Nc2cc(C)ccc2C)cc1`, the Potency result is “inactive”.

Take `CN(C)c1cccc2ccccc12`: the Potency result was “inactive”.

Turning to `COc1ccc2[nH]cc(CCNc3nc(-c4cccc(NS(C)(=O)=O)c4)nc4ccccc34)c2c1`, the Potency result is “inactive”. In the case of `C=C1C(=O)C23C(O)C1CCC2[C@]12COC3(O)C(O)C1C(C)(C)CC[C@H]2O` (stereo partly drawn), the Potency result was “inactive”. Turning to `CCOCCOC(=O)C(C)Oc1ccc(Oc2ncc(C(F)(F)F)cc2Cl)cc1` (stereo not drawn), the Potency entry was “inactive”.
